Laboratory results as given in PubChem BioAssay (NCI).
The panel holds about 79,000 compounds, 15% with a hit somewhere; the sample as a whole holds those more often. Unmarked numbers belong to inactive results. The source made the active and inactive calls. Cut-off read from the data, not from the text of the source: active = growth inhibition above about 70%; inactive = the rest.

What was measured:
[1] = NCI Yeast Anticancer Drug Screen. Data for the rad50 strain (AID 155);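 note: 0% = growth of vehicle-only cultures of the same strain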; details: S. cerevisiae rad50 strain growth inhibition; at 50.0 µM; active compounds read high
Method in brief: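 Cells are treated with compound, grown, and their growth is then scored against vehicle-only cultures of the same repair-deficient yeast strain.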

[2] = NCI Yeast Anticancer Drug Screen. Data for the mec2-1 strain (AID 157); details: S. cerevisiae mec2-1 strain, at 50.0 µM, active compounds read high
Method in brief: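 Yeast mec2-1 mutant treated with compound. Readout: growth inhibition vs vehicle controls.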

[3] = NCI Yeast Anticancer Drug Screen. Data for the sgs1 mgt1 strain (AID 161);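 note: 0% = growth of cultures given vehicle only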; details: S. cerevisiae sgs1 mgt1 strain, at 50.0 µM, active compounds read high
Method in brief: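 Mutant yeast exposed to compound; growth scored against vehicle-only wells.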

[4] = NCI Yeast Anticancer Drug Screen. Data for the cln2 rad14 strain (AID 165);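 note: 0% = growth equal to vehicle treated cultures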; details: S. cerevisiae cln2 rad14 strain, at 50.0 µM, active compounds read high
Method in brief: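 cln2 rad14 yeast strain; compound exposure; growth inhibition read vs vehicle controls.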

[5] = NCI Yeast Anticancer Drug Screen. Data for the bub3 strain (AID 167); details: S. cerevisiae bub3 mutant strain, at 50.0 µM, active compounds read high
Method in brief: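 Part of a panel of yeast mutants defective in DNA damage repair or cell cycle regulation. Each strain is grown with compound, and inhibition is calculated relative to solvent-treated cultures.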

[6] = NCI Yeast Anticancer Drug Screen. Data for the mlh1 rad18 strain (AID 175); details: S. cerevisiae mlh1 rad18 strain growth inhibition; at 50.0 µM; active compounds read high
Method in brief: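 Yeast w/ defined DNA-repair lesions; compound exposure; growth vs vehicle controls → % inhibition.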

SMILES | growth inhibition [1] | growth inhibition [2] | growth inhibition [3] | growth inhibition [4] | growth inhibition [5] | growth inhibition [6]
N#CCC(=O)N/N=C1/C(=O)N(c2cc(Cl)ccc2Cl)C(=O)C(=O)C1c1nc2ccccc2s1 (stereo unspecified) | 42.8% | 27.8% | 38.1% | 19.9% | -0.5% | 51%
Clc1cc2ncn(C3CCCO3)c2cc1Cl (stereo unspecified) | 6.3% | 5.1% | 3% | 5.95% | 49% | 11.8%
Cc1cc(O)c2c(c1)C(=O)C=CC2=O | 6.7% | 5.2% | 1.3% | 4.15% | 10.3% | -25.9%
COC1OC(=O)c2cccc3cccc1c23 (stereo unspecified) | -9.3% | -14.8% | -8.2% | -7.5% | -2.4% | -18.7%
CN=NN(C)C(=O)NC | -11.9% | 0.7% | 10.1% | -13% | -25% | 30.4%
CC(=O)NNc1nc(C)c(C(/C=C/c2ccc([N+](=O)[O-])cc2)=N/N)s1 | 22.4% | 9.2% | 3.85% | 17.4% | -0.4% | -12.4%
Cc1ccc(C)c(NC(=O)Oc2cc(C)c(Cl)cc2C(C)C)c1 | 85.8% (active) | 99.2% (active) | 98.5% (active) | 72.8% (active) | 98.5% (active) | 98.8% (active)
CCn1c(=O)c2nc(SC)sc2n(-c2ccc(C)cc2)c1=O | -21.2% | -0.6% | -5.7% | 9.7% | 2% | 20.9%
Cc1cccn(C)c1=O | -5% | 1.9% | 2.15% | 2.15% | 0.4% | 3.05%
COc1ccc(CNc2ncccn2)cc1 | 14.1% | -23.7% | 0.7% | 9.5% | -12% | 13.5%
Oc1c(O)c(Cc2ccccc2)c(Cc2ccccc2)c(Cc2ccccc2)c1Cc1ccccc1 | 40.7% | -19.8% | 23.3% | -44.2% | -7.15% | 12.8%
c1cc(CSC2=NCCN2)ccc1CSC1=NCCN1 | -8% | 9.25% | -9.2% | -24.3% | 8.9% | -3.85%
CC(C)C1CC(C)(C)C2CC3OC(C(C)C)CC(C)(C)C3CC2O1 (stereo unspecified) | -12.1% | -3% | 2.75% | -2.65% | -10.3% | 1.35%
C=CCC(C#N)C1=CCCCC1 (stereo unspecified) | -6.85% | -26.6% | -12.4% | -4.3% | -23.6% | -5.75%
Cc1cc(C)nc(NS(=O)(=O)c2ccc(NC(=O)c3cccc4c(Nc5ccc(S(=O)(=O)N=C(N)N)cc5)c5ccc(Cl)cc5nc34)cc2)n1 | 16.4% | 23.3% | 27.2% | 24.4% | 13% | 32.8%
CC1(C)C2CCC1C(=O)C(C=O)C2 (stereo unspecified) | -10.3% | 16.1% | -22.1% | 32.5% | -40.2% | -41.8%
CCC(O)C(CC)CC (stereo unspecified) | 13.8% | -19.7% | -4.2% | 17% | -10.2% | 14.9%
NNS(=O)(=O)c1ccc(/C=C2\NC(=O)NC2=O)cc1 | -4.45% | 1.5% | -17.2% | 13.2% | -26.4% | 23.9%
N#C/C(=C/c1cccs1)c1ccc(Cl)cc1 | -4.6% | -15.2% | -11.8% | -21.1% | -16.1% | 1.85%
CC(C)(C)N1COCC(COc2ccc(Cl)cc2)OC1 (stereo unspecified) | -13.3% | -3.5% | 4.95% | 11.4% | -16.1% | 24.8%
Oc1c(Br)cc(Br)cc1/C=C/NC(=S)NC1CC2CC1C1C=CCC21 (stereo unspecified) | 28.2% | 32.1% | 10.6% | -6.15% | 5.15% | 55.9%

SMILES | growth inhibition [1] | growth inhibition [2] | growth inhibition [3] | growth inhibition [4] | growth inhibition [5] | growth inhibition [6]
O=C1CS[C@@H]2C(=O)CCCC2C1 (stereo partly specified) | -16% | 17.6% | -1.8% | -7.25% | -3.4% | -4.4%
CCCCCCCCCCCCCCCC(=O)O[C@@H]1[C@@H](C)[C@@]2(O)[C@@H](C=C(CO)C[C@]3(O)C(=O)C(C)=C[C@@H]23)[C@H]2[C@]1(OC(C)=O)[C@]2(C)CO | 14.8% | 2.75% | 20.1% | 30.9% | 21.1% | -71.2%
C=CCCCCCCCCCCCC | -20.1% | 0% | -20.8% | 0.8% | -21.2% | -0.4%
COc1ccc2c(ccc3nc(C)[nH]c(=O)c32)c1 | 5.3% | -5.35% | 2.95% | -30.2% | -10.6% | -6.3%
Cc1cc2ccccc2n1C | 4.05% | 5.45% | 39.5% | 10.1% | 31.9% | 18.2%
O=CC(O)CO (stereo unspecified) | 10.4% | 9.5% | 11.9% | 3.95% | 8.65% | -5.2%
C=CCCCC(C#N)c1ccc2c(c1)OCO2 (stereo unspecified) | -3.25% | -14.2% | -4.85% | -82% | -40.6% | -15.2%
Nc1nc(/C=C(/O)c2ccccc2)c2ncn(C3OC(CO)C(O)C3O)c2n1 (stereo unspecified) | 25.3% | -6.25% | 13.4% | -4.7% | 11.2% | -17.8%
Cc1cc2c(cc1C)[n+](=O)c(C(=O)/C=C/c1ccc3c(c1)OCO3)c(C)n2[O-] | 5.85% | 13.4% | 10.1% | 28.8% | 1.35% | 0.15%
Cc1ccc(S(=O)(=O)Nc2ccc3ncsc3c2[N+](=O)[O-])cc1 | 97.2% (active) | 98.7% (active) | 98.3% (active) | 98.2% (active) | 98% (active) | 98% (active)
Cc1ccc(S(=O)(=O)N=Nc2c(O)[nH]c3c(Cl)cc(Cl)cc23)cc1 | -11.8% | -18.8% | 4.65% | -1.2% | -22.4% | 23.2%
Cc1ccc(N=Cc2ccccc2O)cc1.[Co] | -18.9% | 14.9% | -2.75% | 14.2% | 1.45% | -11.1%
CCOC(=O)C(C(=O)OCC)=C1N[C@H](C(=O)OCC)CS1 | -0.8% | -17.5% | -15.8% | 13% | -6.7% | -22.8%
FC(F)(F)C1=NCCN1 | -0.5% | -11.1% | -2.85% | 11.4% | -2.45% | -10.3%
Nc1c(S(=O)(=O)O)ccc2c1C(=O)c1ccccc1C2=O | 27.9% | 24.2% | 34% | 6.5% | 49.1% | 16.4%
NC(CSSCC(N)=NC1CCCCC1)=NC1CCCCC1 | 6.5% | 3.4% | 13% | 7.35% | -1.45% | 20%
COC(=O)c1cccn1C(=O)c1ccc(C)c(OCc2ccccc2)c1[N+](=O)[O-] | 1.6% | -15.8% | 4.95% | -8.3% | 18.5% | 8.05%
Cc1ccc2nc(CC(=O)c3ccccc3)c(CC(=O)c3ccccc3)nc2c1 | 0.7% | -17% | 2.25% | 24.1% | 0.15% | -2.9%
CN(C=O)C1CCC2C3CC=C4CC(OC=O)CCC4(C)C3CCC21C (stereo unspecified) | 1.35% | 11.3% | 3.85% | 5.95% | -2.9% | -2%
CNc1ccc(C(=O)O)cc1 | -7.8% | -14% | -2.25% | 5.1% | -0.5% | -9.9%
